The values that follow come from PubChem BioAssay (Tox21).

Molecules are shown by their SMILES. Records with an inconclusive call do not appear. The source made the active and inactive calls. The call rests on the fitted dose curve.

Assay [1] has as its target Acetylcholinesterase (Homo sapiens) (UniProt P22303). Briefly: Acetylcholinesterase (AChE) small molecule antagonists: colormetric cell-based qHTS assay (AID 1347395). Further: nearly all actives have a fitted effect of over 30% in size. Further: potency means the concentration at half of the fitted maximal effect. The settings on record: SH-SY5Y cells AChE activity, colorimetric (Ellman); series mostly up to 115 µM. In a few lines:
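Colorimetric read-out: DTNB detects thiocholine released when cellular AChE in SH-SY5Y cells hydrolyses acetylthiocholine. Cells attached overnight, received compound for 30 min at 37 C, then substrate mix for 90 min at 37 C.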

Assay [2] has the same target. Briefly: Acetylcholinesterase (AChE) small molecule antagonists: enzyme-based qHTS assay (AID 1347397). Further: nearly all actives have a fitted effect of over 55% in size. Further: potency means the concentration at half of the fitted maximal effect. The note with it: Potency: AChE enzyme activity inhibition; outcome: AChE enzyme activity inhibition; series mostly up to 115 µM. Summed up: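 Colorimetric DTNB readout of acetylthiocholine hydrolysis, 10 min at room temperature, after 30 min room-temperature exposure of 50 mU/mL recombinant human enzyme to compound; DMSO vehicle control.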

The target is the same in assay [3]. Briefly: Acetylcholinesterase (AChE) small molecule antagonists: enzyme-based qHTS assay with human liver microsomes (AID 1347399). Further: nearly all actives have a fitted effect of over 60% in size. The note with it: Potency: qHTS inhibition; outcome: qHTS inhibition; series mostly up to 115 µM. Summed up: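 Recombinant human AChE (50 mU/mL in the enzyme mix) and human liver microsomes (0.25 mg/mL final) were preincubated with compound and NADPH (0.25 mg/mL final) for 30 min at 37 C. Acetylthiocholine/DTNB was then added; thiocholine was read colorimetrically after 10 min at room temperature.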

Sequence of Acetylcholinesterase (Homo sapiens) (P22303 whole entry, looked up): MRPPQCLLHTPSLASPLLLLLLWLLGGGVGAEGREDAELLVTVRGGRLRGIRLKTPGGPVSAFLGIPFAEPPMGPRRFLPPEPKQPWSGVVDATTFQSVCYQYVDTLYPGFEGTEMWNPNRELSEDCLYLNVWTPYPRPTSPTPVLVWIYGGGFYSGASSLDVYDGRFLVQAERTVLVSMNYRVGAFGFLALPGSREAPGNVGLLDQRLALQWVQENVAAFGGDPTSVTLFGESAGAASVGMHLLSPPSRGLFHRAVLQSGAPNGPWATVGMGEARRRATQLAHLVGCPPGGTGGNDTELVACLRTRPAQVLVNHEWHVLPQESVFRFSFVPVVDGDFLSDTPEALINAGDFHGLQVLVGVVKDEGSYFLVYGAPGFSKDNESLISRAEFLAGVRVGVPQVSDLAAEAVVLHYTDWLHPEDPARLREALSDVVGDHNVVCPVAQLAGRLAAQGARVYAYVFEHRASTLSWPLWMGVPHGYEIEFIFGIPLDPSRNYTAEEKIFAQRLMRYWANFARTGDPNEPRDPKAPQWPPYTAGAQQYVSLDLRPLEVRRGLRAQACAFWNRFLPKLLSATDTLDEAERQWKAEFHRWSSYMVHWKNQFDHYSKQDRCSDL

Regarding `CN[C@H]1CC[C@@H](c2ccc(Cl)c(Cl)c2)c2ccccc21`, the Potency result in assay [1], in assay [2] and in assay [3] was “inactive” in each case.

As to `CC(C)C[P+](C)(CC(C)C)CC(C)C`, the Potency in assay [1] is 40.2 µM (active). Also, the Potency entry in assay [2] and in assay [3] was “inactive” in each case.

For the compound `COc1ccccc1OCCNCC(O)COc1cccc2[nH]c3ccccc3c12` (configuration not stated), the Potency entry in assay [1], in assay [2] and in assay [3] was “inactive” throughout.

For the compound `O=c1cc(-c2ccccc2)oc2ccc3ccccc3c12`, the Potency entry in assay [1], in assay [2] and in assay [3] was “inactive” in each case.

As for `CC(C)COCC(CN(Cc1ccccc1)c1ccccc1)N1CCCC1` (configuration not stated), the Potency result in assay [1], in assay [2] and in assay [3] was “inactive” in each case.

Consider `OCCN1CCN(CC/C=C2/c3ccccc3Sc3ccc(C(F)(F)F)cc32)CC1`, for which the Potency entry in assay [1], in assay [2] and in assay [3] was “inactive” throughout.

Consider `COc1ccc(C(=O)NCc2ccc(OCCN(C)C)cc2)cc1OC`, for which the Potency in assay [1] is 6.92 µM (active); in assay [2], 27.5 µM (active). For the same compound, the Potency result in assay [3] was “inactive”.

As to `Cc1ccc([N+](=O)[O-])cc1Cl`, the Potency result in assay [1], in assay [2] and in assay [3] was “inactive” throughout.

`CCN(CC)CCOCCOC(=O)C1(c2ccccc2)CCCC1`: the Potency result in assay [1], in assay [2] and in assay [3] was “inactive” throughout.

Consider `Cc1ccc(NC(=O)c2ccc(CN3CCN(C)CC3)cc2)cc1Nc1nccc(-c2cccnc2)n1`, for which the Potency entry in assay [1], in assay [2] and in assay [3] was “inactive” each time.

In the case of `O=C(/C=C/c1ccc(O)c(O)c1)O[C@@H]1C[C@@](OC(=O)/C=C/c2ccc(O)c(O)c2)(C(=O)O)C[C@@H](O)[C@@H]1O`, the Potency entry in assay [1], in assay [2] and in assay [3] was “inactive” each time.

In the case of `O=C(Nc1ccc([N+](=O)[O-])cc1)Nc1ccc([N+](=O)[O-])cc1` (tested in a mixture with another compound), the Potency entry in assay [1], in assay [2] and in assay [3] was “inactive” throughout.

Take `COc1ccc2nc(SCc3ncc(C)c(OC)c3C)[nH]c2c1`: the Potency result in assay [1], in assay [2] and in assay [3] was “inactive” throughout.

Turning to `C=C(C)C(=O)OC`, the Potency result in assay [1], in assay [2] and in assay [3] was “inactive” in each case.

With `CCCCCCCC/C=C/C(=O)O`, the Potency result in assay [1], in assay [2] and in assay [3] was “inactive” each time.

Take `CCOC(=O)COc1ccc2c(c1)CC(NCC(O)c1cccc(Cl)c1)CC2` (configuration not stated): the Potency entry in assay [1], in assay [2] and in assay [3] was “inactive” each time.

For the compound `Cc1cc(CCN2CCN(c3nsc4ccccc34)CC2)cc2c1NC(=O)CC2(C)C`, the outcome in assay [1], in assay [2] and in assay [3] was inactive.

With `CC(C)COC(=O)C(C)C`, the Potency entry in assay [1], in assay [2] and in assay [3] was “inactive” in each case.

In the case of `Cc1cc(-c2ccccc2)nnc1NCCN1CCOCC1`, the Potency entry in assay [1], in assay [2] and in assay [3] was “inactive” throughout.

With `Cc1ccc2c(c1)CCCN2`, the Potency result in assay [1], in assay [2] and in assay [3] was “inactive” throughout.

For the compound `COc1cc2c(Nc3ccc(Br)cc3F)ncnc2cc1OCC1CCN(C)CC1`, the Potency entry in assay [1], in assay [2] and in assay [3] was “inactive” throughout.

On to `C/C=C/C=C/C=O`, for which the Potency result in assay [1], in assay [2] and in assay [3] was “inactive” throughout.

`C[Si](C)(C)C`: the Potency result in assay [1], in assay [2] and in assay [3] was “inactive” in each case.

As to `CCCCNc1ccc(C(=O)OCCOCCOCCOCCOCCOCCOCCOCCOCCOC)cc1`, the Potency entry in assay [1], in assay [2] and in assay [3] was “inactive” throughout.

Regarding `Cc1ccc(-c2ncc(Cl)cc2-c2ccc(S(C)(=O)=O)cc2)cn1`, in assay [1], the Potency is 27.5 µM (active). Besides, the Potency entry in assay [2] and in assay [3] was “inactive” each time.

With `Nc1cc(C(Cl)=C(Cl)Cl)c(S(N)(=O)=O)cc1S(N)(=O)=O`, the Potency entry in assay [1], in assay [2] and in assay [3] was “inactive” each time.

`CN1C(C)(C)CCCC1(C)C`: the Potency entry in assay [1], in assay [2] and in assay [3] was “inactive” throughout.

As for `Nc1ccc([N+](=O)[O-])cc1O`, the Potency result in assay [1], in assay [2] and in assay [3] was “inactive” in each case.

For the compound `O=C(CCN1CCC(c2ccccc2)C1)c1ccc2c(c1)OCCO2` (configuration not stated), in assay [1], the Potency is 30.9 µM (active). Moreover, the Potency entry in assay [2] and in assay [3] was “inactive” each time.

With `Nc1ccn(C2CO[C@H](CO)O2)c(=O)n1` (some centres not stated), the Potency entry in assay [1], in assay [2] and in assay [3] was “inactive” in each case.

For the compound `O=C(Nc1ccc2c(O)c(N=Nc3ccc(N=Nc4ccc(S(=O)(=O)O)cc4)cc3)c(S(=O)(=O)O)cc2c1)c1ccccc1`, the Potency result in assay [1], in assay [2] and in assay [3] was “inactive” each time.

Consider `COC(=O)c1ccc(I)cc1S(=O)(=O)NC(=O)Nc1nc(C)nc(OC)n1`, for which the Potency result in assay [1], in assay [2] and in assay [3] was “inactive” throughout.

For `O=C(CN1CCN(Cc2ccc3c(c2)OCO3)CC1)N1c2ccccc2Sc2ccccc21`, the Potency entry in assay [1], in assay [2] and in assay [3] was “inactive” each time.

`OC[C@@H](O)[C@@H](O)CO`: the Potency result in assay [1], in assay [2] and in assay [3] was “inactive” in each case.

In the case of `NC(=O)c1ncn([C@@H]2O[C@H](CO)[C@@H](O)[C@H]2O)c1O`, the Potency entry in assay [1], in assay [2] and in assay [3] was “inactive” in each case.

On to `CCCCCN=C(N)N/N=C/c1c[nH]c2ccc(OC)cc12`, for which the Potency result in assay [1], in assay [2] and in assay [3] was “inactive” each time.

Turning to `Oc1cc2c(cc1O)[C@H]1c3ccc(O)c(O)c3OC[C@@]1(O)C2`, the Potency result in assay [1], in assay [2] and in assay [3] was “inactive” in each case.

For the compound `CCCCCC=CCC=CCCCCCCCC(=O)OCC`, the Potency result in assay [1], in assay [2] and in assay [3] was “inactive” throughout.

`CCCOc1ccc2c(c1)CC[C@@H]1[C@@H]2CC[C@]2(C)C(OC)CC[C@@H]12` (some centres not stated): the Potency result in assay [1], in assay [2] and in assay [3] was “inactive” in each case.
